Assay results: PubChem BioAssay (NCI)
The panel holds about 83,000 compounds, 20% with a hit somewhere; the sample as a whole holds those more often.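 Values shown are percent growth following 48 h exposure of cells in 96-well plates to a single concentration of compound; below 10 was considered active.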 Values without a mark were called inactive. Activity calls are given as the source filed them.

How the values were obtained:
Test in all cases: NCI-60 one-dose screen, 48 h (100 = growth as untreated, 0 = no growth, -100 = all killed)
Settings in all cases: 10 µM unless noted
[1] = tested on: T-47D breast
[2] = tested on: BT-549 breast
[3] = tested on: MDA-MB-435 melanoma
[4] = tested on: SW-620 colon
[5] = tested on: MCF7 breast
[6] = tested on: HCT-116 colon
[7] = tested on: HCC-2998 colon
[8] = tested on: KM12 colon

| SMILES | growth [1] | growth [2] | growth [3] | growth [4] | growth [5] | growth [6] | growth [7] | growth [8] |
| --- | --- | --- | --- | --- | --- | --- | --- | --- |
| O=C(CSc1nc2sc3c(c2c(=O)n1Cc1ccccc1)CCCC3)N1CCN(c2ccccc2)CC1 | 80.9% | 90.1% | 101% | 102% | 95.5% | 85.4% | 103% | 101% |
| CC(=O)c1cccc(NS(=O)(=O)c2cccc(C(=O)Nc3ccc(Br)cc3)c2)c1 | 26.7% [25 µM] | 46.9% [25 µM] | 37.6% [25 µM] | 67.4% [25 µM] | 49% [25 µM] | 39.9% [25 µM] | 79.7% [25 µM] | 56% [25 µM] |
| CN(C)C(C(N)=O)c1ccc(Cl)cc1 (stereo not drawn) | 102% | 100% | 101% | 104% | 106% | 94.9% | 102% | 102% |
| CC(=O)OCCCCCNc1ccccc1 | 103% | 102% | 111% | 101% | 109% | 113% | 107% | 94.6% |
| CC(C)(C)OC(=O)N1CCN(c2ccc(N)cc2)C(=O)C1 | 106% | 116% | 106% | 109% | 91.9% | 99.9% | 102% | 108% |
| CCCCCCc1nc2nc(Cl)c(Cl)nc2[nH]1 | 22.7% | 66.5% | 61.9% | 87.6% | 64.4% | 57.1% | 61.3% | 47.6% |
| CCCCCCOc1ccc(C(=N)N(CCCC)CCCC)c2ccccc12 | -65.5% (active) | -94.6% (active) | -89.5% (active) | -61.3% (active) | -74.8% (active) | -99.2% (active) | -98% (active) | -90.3% (active) |
| CN1CCN(c2cc(F)c(NC3=C(Cl)C(=O)c4ncccc4C3=O)c(F)c2)CC1 | -32.5% (active) | 80.5% | -75.8% (active) | -76.6% (active) | -58.2% (active) | -69.7% (active) | 61.9% | 82.4% |
| Nc1nnc(C(=O)c2cnc3n(c2=O)CCCCC3)s1 | 98.5% | 108% | 106% | 100% | 98.8% | 103% | 106% | 105% |
| CC(=O)c1c(C)[nH]c(-c2nc3ccc(N4CCN(C)CC4)cc3[nH]2)c1-c1ccccc1 | 20.3% | 81.9% | 19.8% | 54.8% | 7.32% (active) | 59.6% | 27.8% | 39.7% |
| CC1(C)CN(Cc2ccccc2)CCN1Cc1ccccc1 | 100% | 109% | 104% | 97.6% | 114% | 101% | 106% | 104% |
| Cc1cccc(C)c1-c1cc(Cc2ccc(Cl)cc2)c(=O)[nH]n1 | 86.4% | 86.1% | 119% | 104% | 97.2% | 96.9% | 86.4% | 103% |
| Cn1c(COC(=O)NCCc2ccccn2)nc2c(N3CCOCC3)nc(Cl)nc21 | -2.17% (active) | 2.36% (active) | -83.3% (active) | -86.2% (active) | -43.5% (active) | -69.8% (active) | 37.5% | 44.3% |
| C/C(=C(/c1ccccc1)c1ccc(OCC(O)CNCCN2CCOCC2)cc1)c1ccccc1 (stereo not drawn) | 89.3% | 105% | -63.8% (active) | 49% | 44.6% | 106% | -59.6% (active) | 54.3% |
| COc1ccc(/C=C/c2n[nH]c3ccc(N4CCOC4=O)cc23)cc1 | 17.6% | 16.1% | 44.4% | 1.51% (active) | 2.37% (active) | 8.08% (active) | 31.5% | 8.51% (active) |
| C=C1C(=O)O[C@H]2[C@H]1CC/C(COC(=O)CCCc1c[nH]c3ccccc13)=C\CC[C@@]1(C)O[C@@H]21 | 57.3% | 41.1% | 60.3% | 24.9% | 11% | -77.5% (active) | 102% | 85.7% |

| SMILES | growth [1] | growth [2] | growth [3] | growth [4] | growth [5] | growth [6] | growth [7] | growth [8] |
| --- | --- | --- | --- | --- | --- | --- | --- | --- |
| COc1ccc(/C=N/C2=C(C#N)C(c3ccccc3[N+](=O)[O-])c3ccc4ccccc4c3O2)cc1 (stereo not drawn) | 79.4% | 92.8% | 98.5% | 97.8% | 56.4% | 83.3% | 106% | 95.9% |
| CC1NC(=S)NC(=O)/C1=C/c1cc(=O)oc2c1ccc1ccccc12 (stereo not drawn) | 93.4% | 87.7% | 105% | 95.5% | 89.9% | 91.8% | 105% | 99.6% |
| CC(=O)Nc1ccc(C(=O)Nc2cc(-c3ccccc3)ccc2N)cc1 | 66% | 102% | 60.1% | 59.3% | 55.6% | 50.1% | 90.7% | 73.2% |
| Cc1ccc2[nH]c(=O)cc(-n3nncc3COc3ccc(C=O)cc3)c2c1 | 97.5% | 90.8% | 103% | 99.4% | 95.6% | 108% | 109% | 106% |
| CCn1cc(C2NC(=O)c3ccccc3N2)c2cccc(C)c21 (stereo not drawn) | 36.9% | 48.7% | -31.9% (active) | 24.7% | 16.9% | 7.91% (active) | 9.07% (active) | 15.9% |
| C[C@H]1[C@H](C)CC[C@]2(CO)CC[C@]3(C)C(=CC[C@@H]4[C@@]5(C)Cc6c([nH]c7ccccc67)C(C)(C)[C@@H]5CC[C@]43C)[C@H]12 | 68.3% | 85.2% | 90.3% | 96.2% | 74.1% | 61.5% | 86% | 73.8% |
| NC(=O)c1ncn(C2OC(CO)C(O)C2O)n1 (stereo not drawn) | 84.6% | 96.8% | 107% | 70.9% | 80.8% | 57.5% | 92.8% | 98.3% |
| COc1ccc(/C=C/C(=O)c2ccc(OC)c(OC)c2)cc1O | 75.7% | 85.2% | 75% | 17.1% | 51.6% | 20.3% | 102% | 70.6% |
| CC(=O)Nc1ccc(S(=O)(=O)NC2CCCCC2)cc1 | 90.9% | 96.4% | 105% | 97.7% | 96.9% | 103% | 102% | 104% |
| O=C(NCCc1ccccn1)OCc1nc2nc(Cl)nc(N3CCOCC3)c2[nH]1 | 33.5% | 8.16% (active) | 11.9% | -37.2% (active) | 15.6% | -71.8% (active) | 77.6% | 12.2% |
| C#CCn1cc(C=C2C(=O)NC(=S)NC2=O)c2cc(Cl)ccc21 | 76.6% | 24.6% | 15% | -27.5% (active) | 10.6% | 2.51% (active) | -4.98% (active) | 14.4% |
| COC(=O)N[C@H]1CCc2cc(OC)c(OC)c(OC)c2-c2ccc(SC)c(=O)cc21 | 50.2% | -4.09% (active) | -29.5% (active) | 16.9% | 14.7% | 5.32% (active) | 6.51% (active) | 1.21% (active) |
| CCCCCN1C=C/C(=C\C(=O)N(C)c2cccc3ccccc23)c2ccccc21 | 87.9% | 99.4% | 100% | 94.3% | 91.3% | 86.9% | 102% | 103% |
| CC1(C)NCCC[C@]2(C)[C@H]3CC=C4[C@@H]5C[C@@](C)(CO)CC[C@]5(C)CC[C@@]4(C)[C@]3(C)CC[C@@H]12 | 57.7% | 78.5% | 51.5% | 74.1% | 40.7% | 21% | 60.5% | 52.8% |
| CN(C)c1ccc(-c2c(C#N)c(N)n3nc(N)c(C#N)c3c2C#N)cc1 | 59.5% | 69.1% | 97% | 112% | 99.3% | 99.3% | 83.6% | 75.4% |
